Shown are actives, neighbours in structure and some others; about 7.5% of the full set was active somewhere.
FLuc modulator – qHTS profiling assay for firefly luciferase inhibitor/activator using purifed enzyme and Km concentrations of substrates (counterscreen for miR-21 project) | Luciferin 4-monooxygenase (Photinus pyralis), P08659 | purified FLuc, Km substrates, luminescence inhibition | Potency, µM (highest dose often 57.5 µM), hits mostly inhibitors | hit rate 6.9% among 360,000; further: nearly all actives have a fitted effect of over 55% in size
Target sequence (P08659 whole entry, looked up): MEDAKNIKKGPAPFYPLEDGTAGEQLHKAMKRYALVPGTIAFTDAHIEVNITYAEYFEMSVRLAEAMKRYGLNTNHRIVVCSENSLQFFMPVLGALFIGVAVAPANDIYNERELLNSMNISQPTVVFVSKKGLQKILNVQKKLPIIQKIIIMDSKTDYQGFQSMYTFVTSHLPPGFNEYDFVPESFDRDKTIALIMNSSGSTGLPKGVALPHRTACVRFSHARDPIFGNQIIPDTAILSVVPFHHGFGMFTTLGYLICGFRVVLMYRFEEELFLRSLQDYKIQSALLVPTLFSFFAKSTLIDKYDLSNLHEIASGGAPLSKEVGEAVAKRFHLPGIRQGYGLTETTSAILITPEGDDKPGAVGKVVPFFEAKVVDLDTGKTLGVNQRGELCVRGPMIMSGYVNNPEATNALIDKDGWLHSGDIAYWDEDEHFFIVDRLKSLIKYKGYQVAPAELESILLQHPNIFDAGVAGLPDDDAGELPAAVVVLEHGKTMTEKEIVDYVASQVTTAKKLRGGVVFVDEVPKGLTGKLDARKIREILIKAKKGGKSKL
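Purified P. pyralis luciferase (10nM final) with 10uM D-luciferin and 10uM ATP (Km levels) in 50mM Tris acetate pH 7.5, 10mM Mg acetate, 0.01% Tween-20, 0.05% BSA; qHTS 6-point titration, ~60 µM downward; luminescence read.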
SMN2 splice up – qHTS Assay for Enhancers of SMN2 Splice Variant Expression; HEK293 SMN2-luciferase splicing reporter, luminescence, 30-36 h; Potency, µM (series often up to 46.1 µM), usual class: activators; hit rate 2.8% among 210,000; AID 1458, 2008; further: nearly all actives have a fitted effect of over 55% in size
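HEK293 cells carry an SMN2 minigene-luciferase reporter in which exon 7 inclusion puts luciferase in frame. Cells were seeded at 2000 cells/well, attached for 10-12 hours, then exposed to compounds for 30-36 hours at 37C before ONE-Glo luminescence.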
Rab9 promoter act – qHTS Assay for Rab9 Promoter Activators; Huh7 Rab9 promoter-luciferase reporter, luminescence, 24 h; AID 485297, 2010; hit rate 2.8% among 320,000; Potency, µM (series often up to 9.22 µM), hits mostly activators; further: nearly all actives have a fitted effect of over 60% in size
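Huh7 cells stably carrying Rab9 promoter–luciferase reporter, plated 1500 cells/well, compound added after 2 h and incubated 24 h at 37 °C; luciferase luminescence then read after 10 min with detection reagent.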
ELG1 genotox – qHTS screen for small molecules that induce genotoxicity in human embryonic kidney (HEK293T) cells expressing luciferase-tagged ELG1 | HEK293T ELG1-luciferase reporter, luminescence, 16 h | AID 504466, 2011 | hit rate 1.3% among 330,000 | Potency, µM (doses to about 46 µM), hits mostly activators; further: nearly all actives have a fitted effect of over 60% in size
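DMSO vehicle served as control against compound-treated ELG1-luciferase HEK293T cells; exposure lasted 16 hr at 37 °C and 5% CO2, followed by ONE-Glo luminescence detection after 30 min.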
NPC1 promoter act – qHTS Assay for NPC1 Promoter Activators | Huh7 NPC1 promoter luciferase reporter, 24 h | Potency, µM (series often up to 9.22 µM), usual class: activators | hit rate 2.4% among 320,000 | AID 485313, 2010; further: nearly all actives have a fitted effect of over 60% in size
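Cells: Huh7 expressing luciferase under the NPC1 promoter, 1500/well. Seeded 2 h, compound added, incubated 24 h at 37 °C. Luciferase reagent, 10 min ambient, then luminescence.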
Luc counter – Counterscreen for Luciferase (Kinase-Glo TM) Inhibition. Luciferin 4-monooxygenase (Photuris pensylvanica), Q27757. Kinase-Glo luciferase, ATP luminescence, 8 min. hit rate 0.28% among 200,000. Potency, µM (titrated, usually from 38.3 µM), usual class: inhibitors; further: nearly all actives have a fitted effect of over 60% in size
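Light output from Kinase-Glo luciferase with luciferin and 10 uM ATP in 50 mM imidazole pH 7.2, KCl, MgCl2, Tween 20, BSA; compound pin-delivered, 8-min ambient incubation, then luminescence read.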
A number is an active result; [ ] = remark or other dose. The call rests on the fitted dose curve; in most records, active means well fitted curve in the direction sought with a large enough effect; inconclusive means small, poorly fitted or top-dose-only effect, or another doubt; inactive means no such curve, though single readings can be large; an effect the other way counts as inactive or inconclusive.

Results for O=C(Nc1cccnc1)c1ccc(CSc2ccccc2)cc1 ?
FLuc modulator: inactive; Rab9 promoter act: inactive; ELG1 genotox: inactive; NPC1 promoter act: inactive

What do the screens show for `COc1ccc(-c2cc(C(=O)OCc3ccccn3)c3ccccc3n2)cc1`?
FLuc modulator: 6.75µM; Rab9 promoter act: inactive; ELG1 genotox: inactive; NPC1 promoter act: inactive

How did COc1ccc2c(c1)CC/C(=C/c1cc(OC)c(OC)c(OC)c1)C2=O do in these assays?
FLuc modulator: inactive; SMN2 splice up: inactive; Rab9 promoter act: inactive; ELG1 genotox: inactive; NPC1 promoter act: inactive; Luc counter: inactive

Results for CC(C)(C)C(=O)Nc1cc2nn(-c3ccccc3)nc2cc1Cl ?
FLuc modulator: 0.0757µM; SMN2 splice up: inactive; Rab9 promoter act: inactive; ELG1 genotox: inconclusive; NPC1 promoter act: inactive; Luc counter: inactive

Results for COc1ccc(CN=C2NN=C(c3ccccc3)CS2)cc1 ?
FLuc modulator: 26.9µM; SMN2 splice up: inconclusive; Rab9 promoter act: inconclusive; ELG1 genotox: inactive; NPC1 promoter act: inactive; Luc counter: inactive

Results for Clc1ccc(C#Cc2cccnc2)cc1 ?
FLuc modulator: 13µM; Rab9 promoter act: inactive; ELG1 genotox: inactive; NPC1 promoter act: inactive

What do the screens show for `O=C(/C=C/c1ccc2ccccc2c1)c1ccoc1`?
FLuc modulator: 0.54µM; SMN2 splice up: inactive; Rab9 promoter act: inconclusive; ELG1 genotox: inactive; NPC1 promoter act: inconclusive; Luc counter: inactive

How did Cc1ccc([N+](=O)[O-])cc1S(=O)(=O)Nc1cccc(-c2ccc(N3CCOCC3)nn2)c1 do in these assays?
FLuc modulator: 3µM; Rab9 promoter act: inconclusive; ELG1 genotox: 9.2µM; NPC1 promoter act: inactive

What do the screens show for `Cc1cc(Cl)c2oc(C(=O)N(C)Cc3cc(C)[nH]n3)c(C)c2c1`?
FLuc modulator: inactive; Rab9 promoter act: inactive; ELG1 genotox: inactive; NPC1 promoter act: inactive

Results for CCOc1ccc(NC(=O)c2ccco2)cc1 ?
FLuc modulator: 4.8µM; SMN2 splice up: 10µM; Rab9 promoter act: 0.63µM; ELG1 genotox: inconclusive; NPC1 promoter act: 0.71µM; Luc counter: inactive

How did O=C(Nc1nnc(-c2ccccc2Cl)o1)c1nc2ccccc2s1 do in these assays?
FLuc modulator: inactive; SMN2 splice up: inactive; Rab9 promoter act: inactive; ELG1 genotox: inconclusive; NPC1 promoter act: inactive; Luc counter: inactive

What do the screens show for `Cc1nc2cc(NC(=O)Nc3nccs3)ccc2n1C`?
FLuc modulator: 4.3µM; SMN2 splice up: 14µM; Rab9 promoter act: 1.4µM; ELG1 genotox: 2.6µM; NPC1 promoter act: 1.4µM; Luc counter: inconclusive

How did COc1ccc(N=Nc2ccc3ccccc3c2)c(O)c1 do in these assays?
FLuc modulator: 0.38µM; Rab9 promoter act: 4µM; ELG1 genotox: 0.92µM; NPC1 promoter act: 3.2µM

Results for CC(C)(C)c1ccc(C(=O)Nc2ccc(NC(=O)C(=O)O)cc2)o1 ?
FLuc modulator: 9.5µM; SMN2 splice up: inactive; Rab9 promoter act: inactive; ELG1 genotox: inactive; NPC1 promoter act: inactive; Luc counter: inactive

How did Nc1ccc(-c2cn3cccnc3n2)cc1 do in these assays?
FLuc modulator: inconclusive; SMN2 splice up: inactive; Rab9 promoter act: inconclusive; ELG1 genotox: inactive; NPC1 promoter act: inactive; Luc counter: inactive

Results for O=C(Nc1ccc2c(c1)CCC2)c1ccc(Br)o1 ?
FLuc modulator: 6.7µM; SMN2 splice up: 13µM; Rab9 promoter act: 3.2µM; ELG1 genotox: 6.5µM; NPC1 promoter act: 3.5µM; Luc counter: inactive

Results for O=C(O)c1cccc(NC(=O)c2cccc(S(=O)(=O)N3CCc4ccccc4C3)c2)c1 ?
FLuc modulator: 21µM; SMN2 splice up: inactive; Rab9 promoter act: inactive; ELG1 genotox: inactive; NPC1 promoter act: inactive; Luc counter: inactive

Results for COC(=O)c1c(NC(=O)c2cccs2)sc2c1CCC(C)C2 (stereo not given) ?
FLuc modulator: 11µM; SMN2 splice up: inactive; Rab9 promoter act: inconclusive; ELG1 genotox: inactive; NPC1 promoter act: inconclusive; Luc counter: inactive

Results for CCOC(=O)c1c(-c2ccccc2)cn2c(C)cc(C)nc12 ?
FLuc modulator: 3.4µM; SMN2 splice up: 11µM; Rab9 promoter act: 2.8µM; ELG1 genotox: 16µM; NPC1 promoter act: 3.2µM; Luc counter: inactive

Results for O=C(O)c1ccc(CN2C(=O)c3ccc(C(=O)O)cc3C2=O)cc1 ?
FLuc modulator: inactive; Rab9 promoter act: inactive; ELG1 genotox: inactive; NPC1 promoter act: inactive

Results for O=C(Nc1cnc2ccccc2c1)N1CCOCC1 ?
FLuc modulator: inconclusive; SMN2 splice up: inconclusive; Rab9 promoter act: inactive; ELG1 genotox: inconclusive; NPC1 promoter act: inconclusive; Luc counter: inactive

What do the screens show for `O=C(Nc1ccc2c(c1)C(=O)N(CC1CCCO1)C2=O)c1ccc(Cl)c(Cl)c1` (stereo not given)?
FLuc modulator: 5.36µM; SMN2 splice up: inactive; Rab9 promoter act: inactive; ELG1 genotox: inactive; NPC1 promoter act: inactive; Luc counter: inactive

How did CSc1ccccc1NC(=O)NCCCl do in these assays?
FLuc modulator: inactive; SMN2 splice up: inactive; Rab9 promoter act: inactive; ELG1 genotox: inactive; NPC1 promoter act: inactive; Luc counter: inactive

Results for COc1ccccc1C1CC(c2cccc(NS(C)(=O)=O)c2)=NN1S(=O)(=O)c1ccccc1 (stereo not given) ?
FLuc modulator: inactive; Rab9 promoter act: inactive; ELG1 genotox: inactive; NPC1 promoter act: inactive

How did CC(C)C(C)NC(=O)COC(=O)c1cc(S(=O)(=O)N(C)C)ccc1N1CCCC1 (stereo not given) do in these assays?
FLuc modulator: inactive; SMN2 splice up: inactive; Rab9 promoter act: inactive; ELG1 genotox: inactive; NPC1 promoter act: inactive; Luc counter: inactive

Results for O=C(Nc1cccc(S(=O)(=O)N2CCCCCC2)c1)c1ccc2ccccc2n1 ?
FLuc modulator: inconclusive; SMN2 splice up: inactive; Rab9 promoter act: inactive; ELG1 genotox: inactive; NPC1 promoter act: inactive; Luc counter: inactive

Results for CCC(=O)Nc1nnc(/C=C/c2ccc(OC)cc2)s1 ?
FLuc modulator: 6.01µM; Rab9 promoter act: inconclusive; ELG1 genotox: inactive; NPC1 promoter act: inconclusive

Results for COc1ccc2c(c1)-c1nc(NC(=O)c3ccc(C)cc3)sc1CC2 ?
FLuc modulator: 2.69µM; SMN2 splice up: inactive

Results for O=C(Oc1ccc(-c2csnn2)cc1)c1cccs1 ?
FLuc modulator: 2.4µM; Rab9 promoter act: inactive; ELG1 genotox: inactive; NPC1 promoter act: inactive

Results for O=C(NCCSc1ccccc1)c1ccccc1 ?
FLuc modulator: inconclusive; SMN2 splice up: 11µM; Rab9 promoter act: 2.5µM; ELG1 genotox: inconclusive; NPC1 promoter act: 2.5µM; Luc counter: inactive

Results for Cc1c(-c2cccs2)[n+](=O)c2c(n1[O-])CCCCC2 ?
FLuc modulator: inactive; SMN2 splice up: inactive; Rab9 promoter act: inactive; ELG1 genotox: inactive; NPC1 promoter act: inactive; Luc counter: inactive

What do the screens show for `CSc1nsc(SCC(=O)Nc2ccc(F)cc2)n1`?
FLuc modulator: inactive; Rab9 promoter act: inactive; ELG1 genotox: inactive; NPC1 promoter act: inactive

What do the screens show for `COc1cccc(/C=C2\NC(=O)NC2=O)c1O`?
FLuc modulator: 7.6µM; Rab9 promoter act: inactive; ELG1 genotox: inconclusive; NPC1 promoter act: inactive

Bioassay records (PubChem BioAssay)
